From PubChem
A selection: hits, their analogues and other compounds. The true share with any hit is near 1.8%.
PME-1 inh – blocks human protein phosphatase methylesterase 1; 320,000 tested, 0.53% active; recombinant PME-1, FP-Rh probe fluorescence polarization; AID 2130; Q9Y570; inhibition, % at 5.9 µM;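 active = inhibition above the campaign mean of all compounds plus 3 SD, cut at about 26% in these data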;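 also: competitive labeling of PME-1 active site by serine hydrolase directed probe; inhibitors block probe labeling so polarization falls and inhibition rises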
Target sequence (Q9Y570 whole entry, looked up): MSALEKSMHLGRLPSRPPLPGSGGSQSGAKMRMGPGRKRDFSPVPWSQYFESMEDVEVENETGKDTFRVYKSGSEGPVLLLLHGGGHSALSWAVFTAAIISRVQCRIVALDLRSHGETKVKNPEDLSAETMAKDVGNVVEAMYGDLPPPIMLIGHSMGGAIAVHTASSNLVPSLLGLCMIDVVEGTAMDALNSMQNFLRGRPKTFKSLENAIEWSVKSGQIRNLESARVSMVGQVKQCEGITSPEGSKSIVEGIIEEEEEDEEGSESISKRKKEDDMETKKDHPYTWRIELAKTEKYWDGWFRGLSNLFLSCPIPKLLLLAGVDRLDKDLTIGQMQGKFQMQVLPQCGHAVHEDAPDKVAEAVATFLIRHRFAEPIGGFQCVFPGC
LYPLA2 counter – counter-screen for PME1 inhibitors: inhibitors of human LYPLA2. 320,000 tested, 0.38% active. inhibition, % at 5.9 µM. O95372. AID 2177. recombinant LYPLA2, FP-Rh probe fluorescence polarization;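 active = inhibition above the screen-wide mean plus 3 SD, limit set per campaign, cut at about 26% in these data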
Target sequence (O95372 whole entry, looked up): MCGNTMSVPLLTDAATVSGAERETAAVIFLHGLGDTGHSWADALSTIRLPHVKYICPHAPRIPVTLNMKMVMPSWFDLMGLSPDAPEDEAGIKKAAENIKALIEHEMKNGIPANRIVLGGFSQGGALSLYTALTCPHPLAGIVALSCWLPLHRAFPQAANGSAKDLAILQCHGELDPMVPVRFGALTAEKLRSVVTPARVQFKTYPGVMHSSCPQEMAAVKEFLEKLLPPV
LYPLA1 counter – LYPLA1 (human) inhibition in PME1 counter-screen; O75608; recombinant LYPLA1, FP-Rh probe fluorescence polarization; 320,000 tested, 0.16% active; inhibition, % at 5.9 µM;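 active = inhibition above the mean of all tested compounds plus 3 SD, set per campaign, cut at about 14% in these data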;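 also: inhibitors block serine hydrolase probe labeling of LYPLA1 so polarization falls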
GSTO1 inh – counter-screen for RBBP9 inhibitors: inhibitors of human GSTO1; P78417; recombinant GSTO1, activity-based probe fluorescence polarization; inhibition, % at 5.96 µM; 300,000 tested, 1.1% active; AID 1974;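 active = inhibition above the campaign mean inhibition plus 3 SD, cut at about 35% in these data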
PAD4 inh – PAD4 (human) enzyme inhibition; Q9UM07; recombinant PAD4, RCA probe fluorescence polarization; inhibition, % at 6.36 µM; 330,000 tested, 0.41% active;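 active = percent inhibition above a cutoff equal to the mean of all tested compounds plus 3 SD, cut at about 15% in these data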
Fam108B counter – Fam108B inhibition, counter-screen for RBBP9 inhibitors | recombinant Fam108B, FP-Rh probe fluorescence polarization | inhibition, % at 9.51 µM | 300,000 tested, 0.33% active | AID 1947;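 active = inhibition above the screen mean inhibition plus 3 SD, computed separately per campaign, cut at about 18% in these data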;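 also: inhibitors lower polarization as less probe binds the enzyme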
Large screens that a line does not name were inactive.

CCOC(=O)C1(Cc2ccccc2)CCCN(Cc2ccc(OCC)c(CO)c2)C1 (centres undefined)	none
CSc1nnc(-c2ccco2)c(-c2ccco2)n1	GSTO1 inh 36
Cc1cccc(C)c1NC(=O)COC(=O)c1cccc2c1C(=O)c1ccccc1C2=O	PME-1 inh 71
CN(C)c1ccc(NC(=O)CSc2nc3ccccc3c(=O)n2C2CCCCC2)cc1	none
CCOc1ccc(Oc2cc(N)cc([N+](=O)[O-])c2)cc1	none
O=C(CN1C(=O)CCSc2ccc(S(=O)(=O)N3CCOCC3)cc21)Nc1cccc(F)c1	none
O=c1c(Cl)c(Cl)cnn1Cc1ccc(F)cc1	none
Nc1c(C(=O)Nc2cccc(C(=O)O)c2)sc2nc3c(cc12)CCCC3	PME-1 inh 26
Cc1[nH]c2ccccc2c1/C=N/Nc1nc(Nc2ccccc2)nc(N2CCOCC2)n1	PME-1 inh 39
Cc1ccc(S(=O)(=O)N/N=C/c2ccc(O)c(O)c2)cc1[N+](=O)[O-]	GSTO1 inh 50
COc1cc2cccc(OC)c(=O)c2c(O)c1OC	none
CSC1=NSC2=NC(=O)/C(=C\c3cccs3)C(=N)N12	none
COc1ccc(OC)c(NC(=O)c2cc(S(=O)(=O)NCc3ccco3)ccc2F)c1	GSTO1 inh 36
O=C(Nc1ccc(Br)c2ccccc12)c1ccc2ccccc2c1O	Fam108B counter 39
CC(=O)NCCC(=O)Nc1sc2c(c1-c1nc3ccccc3[nH]1)CCCC2	none
O=C(Cc1cnn(-c2ccccc2)c1)c1ccc(O)c(O)c1O	GSTO1 inh 50
CC(C)CCn1c(=O)c2ccccc2n2c(CN3CCCC3)nnc12	none
CC(C)Cc1nnc(NC(=O)CSc2nc(O)c(-c3ccccc3)c(=O)[nH]2)s1	GSTO1 inh 71
N#CC(C(=O)O)=C1CCCC1	none
c1ccc(C2=NNC(c3ccccn3)=NN2)nc1	none
CCOc1ccc(OCCC(=O)N(CC)CC(=O)Nc2c(F)cccc2F)cc1	none (no result: GSTO1 inh, Fam108B counter)
O=C(O)c1ccc(/C=N/NC(=O)c2ccc(CN3c4cccc5cccc(c45)S3(=O)=O)cc2)cc1	none
Cc1ccccc1NC(=S)N=Nc1c(O)n(C)c2ccc(S(=O)(=O)N3CCOCC3)cc12	GSTO1 inh 36
O=C(NCCO)C(=O)Nc1cc2c3c(c1)CCN3C(=O)CC2	none
Cc1nn(-c2ccccc2)c2c1C(c1ccc([N+](=O)[O-])cc1)C(C#N)=C(N)O2 (centres undefined)	none
O=C(NN1C(=O)/C(=C/c2cc([N+](=O)[O-])ccc2O)SC1=S)c1ccccc1O	GSTO1 inh 67
O=C(C[C@@H]1C/C=C\C[C@@H](NC(=O)OCC2c3ccccc3-c3ccccc32)C(=O)OCCNC1=O)N[C@@H](CO)Cc1ccccc1	none (no result: PME-1 inh, LYPLA2 counter, LYPLA1 counter, GSTO1 inh, Fam108B counter)
CC1(C)C2C(Cl)(Cl)C2(C)c2ccccc2N1C=O (centres undefined)	none
COC(=O)C1(C(F)(F)F)C2C=CC(C2)N1S(=O)(=O)c1ccc(C)cc1 (centres undefined)	none
Oc1ccc(/C=N/Nc2ccnc3cc(Cl)ccc23)c(O)c1	PME-1 inh 27
Cc1ccc(N=Cc2c(O)ccc3ccccc23)cc1F	none
CC1=C(C#N)C2(O)C(=O)c3ccccc3C2(O)N1 (centres undefined)	none
O=C(Oc1ccccc1O)c1cccc2ccccc12	GSTO1 inh 59
COc1ccc(-n2c(N)c(C(=O)NCc3ccco3)c3nc4ccccc4nc32)c(OC)c1	GSTO1 inh 37
N#Cc1cccc(N=Cc2c(O)ccc3ccccc23)c1	GSTO1 inh 38
O=S(=O)(Nc1ccc(N=Nc2ccc(O)c3ccccc23)cc1)c1ccccc1	PME-1 inh 39
NC(=O)c1nsc(C(=O)N(Cc2ccco2)C(C(=O)NCc2ccc(F)cc2)c2ccc(O)cc2)c1N (centres undefined)	none
CN1c2ccccc2C(C)(C)C12CC(c1ccc(Cl)c(S(=O)(=O)N3CCCC3)c1)=NO2 (centres undefined)	none
Cc1ccc(S(=O)(=O)N2CCOCC2)cc1NC(=O)COC(=O)c1ccccc1OCc1c(C)noc1C	PME-1 inh 32
O=C(COC(=O)CCCN1C(=O)c2cccc3cccc(c23)C1=O)Nc1ccc(Cl)cc1	PME-1 inh 30
COc1ccc(/C=C2\SC(=O)N(CC(=O)NN3CCN(C)CC3)C2=O)cc1OC	none
Cc1cc(NC(=O)CSc2nc3ccccc3c(=O)n2C2CCCC2)no1	PME-1 inh 27
COc1ccc(CN(C)C(=O)c2oc3ccccc3c2CSC)cc1F	none
COc1ccc(-c2[nH]c(-c3ccc(SC)cc3)nc2SCC(=O)Nc2nccs2)cc1	PME-1 inh 70, Fam108B counter 36
CCOC(=O)C(C)(C)N(Cc1cccc(C)c1)S(=O)(=O)c1ccc(Cl)c([N+](=O)[O-])c1	GSTO1 inh 61
CN(C)/C=N/NC(=O)C1Cc2c(ccc3ccccc23)O1 (centres undefined)	none
Nc1cccc(N2C(=O)c3cccc4c(N)ccc(c34)C2=O)c1	none
Cc1ccc(Nc2nc(-c3sc(C)nc3C)cs2)cc1	none
Cc1ccc(Sc2ccc(NC(=O)CCl)cc2)cc1C	GSTO1 inh 78
COc1ccc(-c2cc(=O)n(-c3ccc([N+](=O)[O-])cc3)[nH]2)cc1	GSTO1 inh 53, PAD4 inh 36
Cc1ccc(-n2c3nc(=O)[nH]c(=O)c-3cc3cc([N+](=O)[O-])ccc32)cc1	PME-1 inh 63
COC(=O)/C(=C(/F)Sc1cc(C)c(O)c(C)c1)C(F)(F)F	PAD4 inh 16
C/C(=N\Nc1nc2ccccc2s1)c1cccs1	PME-1 inh 32
CSc1ccc(-c2sc(Nc3cccc4ccccc34)n[n+]2-c2ccccc2)cc1	GSTO1 inh 37
CC1=C(C(=O)OCc2ccccc2)C(/C=C/c2ccccc2)NC(=S)N1 (centres undefined)	LYPLA2 counter 49
CC/C(=N\NC(=O)c1cc(C2CC2)[nH]n1)c1ccccc1	none
O=C(Nc1ccccc1)c1ccc(Nc2c([N+](=O)[O-])cc([N+](=O)[O-])c3ccccc23)cc1	none
COC(=O)c1ccc(NC(=O)C(=O)N2CCN(C(=S)Nc3cccc(OC)c3)CC2)cc1	LYPLA2 counter 56
O=C(NNC(=O)c1ccccc1O)c1ccc(S(=O)(=O)Nc2ccccc2)cc1	none
Cc1cc(C(=O)OCC(=O)Nc2cc(S(=O)(=O)N(C)C)ccc2C)c2ccccc2n1	PME-1 inh 28
CC(=O)Nc1ccc(S(=O)(=O)NC2=C(N3CCN(c4ccc(F)cc4)CC3)C(=O)c3ccccc3C2=O)cc1	GSTO1 inh 57
CCOc1ccc(-c2nnc(N)s2)cc1	none
Cc1cccc(NC(=O)COC(=O)c2cccc3c2C(=O)c2ccccc2C3=O)c1C	PME-1 inh 41
CCOc1ccc(NC(C(=O)Nc2cccc(C(C)=O)c2)c2ccccc2)cc1 (centres undefined)	PME-1 inh 32
O=C(Nc1cccc(-c2cnc3ccccc3n2)c1)c1ccco1	none
CCn1c2ccccc2c2cc(NC(=O)c3ccccc3[N+](=O)[O-])ccc21	PME-1 inh 30
